PAFAH2 inh: PAFAH2 (human) inhibition; recombinant PAFAH2, FP-rhodamine activity probe, fluorescence polarization; inhibition, % at 3.39 µM; 340,000 tested, 0.99% active;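 active means inhibition above the mean over all tested compounds plus 3 SD, cut at about 30% in these data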;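 further: inhibitors block probe labeling of enzyme so polarization drops; 0% = enzyme with DMSO and 100% = wells lacking PAFAH2 protein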
PAFAH1B2 FP inh: blocks human PAF acetylhydrolase 1b catalytic subunit 2. 340,000 tested, 1.2% active. inhibition, % at 3.39 µM. recombinant PAFAH1B2, FP-rhodamine activity probe, fluorescence polarization;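 active means inhibition above the mean of all tested compounds plus 3 SD, cut at about 24% in these data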;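 further: 0% = enzyme with DMSO and 100% = wells lacking PAFAH1B2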
PAFAH1B3 FP inh: blocks human PAF acetylhydrolase 1B catalytic subunit 3; Q15102; recombinant PAFAH1B3, FP-rhodamine probe, fluorescence polarization; inhibition, % at 3.39 µM; 340,000 tested, 0.28% active;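 active means inhibition above the screen-wide average of all tested compounds plus 3 SD, cut at about 25% in these data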;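 further: 0% = enzyme with DMSO only and 100% = wells lacking PAFAH1B3 protein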
ATG4B inhibitor: inhibitors of human ATG4B cysteine protease | Q9Y4P1 | ATG4B cleavage of LC3-PLA2, NBD-HPC fluorescence, 1 h | inhibition, % at 8.33 µM | 340,000 tested, 0.51% active; in the data active means inhibition above about 40%
DAGLB inh: diacylglycerol lipase beta (human) inhibition; Q8NCG7; HEK293T DAGLB membrane lysate, EnzChek fluorogenic substrate; inhibition, % at 5.17 µM; 340,000 tested, 0.059% active; AID 504411; in the data active means inhibition above about 34%;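 further: 0% = enzyme with vehicle and 100% = wells lacking enzyme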
Target sequence (Q8NCG7 whole entry, looked up): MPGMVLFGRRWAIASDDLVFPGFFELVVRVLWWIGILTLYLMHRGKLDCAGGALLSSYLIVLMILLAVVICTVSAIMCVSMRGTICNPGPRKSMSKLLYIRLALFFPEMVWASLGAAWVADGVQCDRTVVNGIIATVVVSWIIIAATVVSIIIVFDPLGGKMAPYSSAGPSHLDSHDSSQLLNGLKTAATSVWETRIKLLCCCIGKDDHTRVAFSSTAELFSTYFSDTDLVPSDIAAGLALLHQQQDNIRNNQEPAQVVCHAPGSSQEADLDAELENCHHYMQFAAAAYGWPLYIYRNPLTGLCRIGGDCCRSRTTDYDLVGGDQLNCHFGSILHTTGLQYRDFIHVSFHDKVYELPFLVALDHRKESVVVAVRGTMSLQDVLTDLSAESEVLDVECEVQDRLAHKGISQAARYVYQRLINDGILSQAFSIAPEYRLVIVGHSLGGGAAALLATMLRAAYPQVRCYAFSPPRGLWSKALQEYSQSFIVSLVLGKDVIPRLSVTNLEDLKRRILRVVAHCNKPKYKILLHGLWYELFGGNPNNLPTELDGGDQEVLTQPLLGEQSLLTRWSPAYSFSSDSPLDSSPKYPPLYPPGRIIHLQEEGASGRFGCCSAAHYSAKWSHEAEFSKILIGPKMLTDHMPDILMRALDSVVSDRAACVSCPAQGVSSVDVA
pPAFAH FP inh: pPAFAH (human) enzyme inhibition; Q13093; recombinant pPAFAH, FP-rhodamine probe fluorescence polarization; inhibition, % at 3.39 µM; 330,000 tested, 1.5% active;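 active means inhibition above the mean inhibition across the screen plus 3 SD, cut at about 25% in these data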;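 further: inhibitors block binding of the rhodamine activity-based probe so polarization drops; 0% = enzyme with DMSO and 100% = wells lacking pPAFAH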
Numbers without * were called inactive. A selection: hits, their analogues and other compounds. The true share with any hit is near 3%.

What do the screens show for `Cc1ccc(NC(=S)NNC(=O)c2ccccc2O)c(C)c1`?
PAFAH2 inh: 17; PAFAH1B2 FP inh: 7; PAFAH1B3 FP inh: 7; ATG4B inhibitor: 2; DAGLB inh: 7; pPAFAH FP inh: 5

Results for Cc1cc(Br)ccc1S(=O)(=O)NCc1ccccc1 ?
PAFAH2 inh: -3; PAFAH1B2 FP inh: 19; PAFAH1B3 FP inh: 3; ATG4B inhibitor: 4; DAGLB inh: 4; pPAFAH FP inh: 11

What do the screens show for `CC(C)(C)c1ccc(-n2ncc3c2CCCC3NC(=O)C2=NNC(=O)CC2)cc1` (stereo not drawn)?
PAFAH2 inh: 3; PAFAH1B2 FP inh: -7; PAFAH1B3 FP inh: 0; ATG4B inhibitor: 2; DAGLB inh: 1; pPAFAH FP inh: 6

How did Clc1ccc(SCc2cc(-c3ccccc3)no2)cc1 do in these assays?
PAFAH2 inh: 1; PAFAH1B2 FP inh: 42*; PAFAH1B3 FP inh: 4; ATG4B inhibitor: -2; DAGLB inh: -26; pPAFAH FP inh: -1

How did Cc1ccc(N2CCN(C(=O)N3CCOCC3)CC2)cc1C do in these assays?
PAFAH2 inh: -4; PAFAH1B2 FP inh: 3; PAFAH1B3 FP inh: -3; ATG4B inhibitor: 3; DAGLB inh: -2; pPAFAH FP inh: 1

How did CC1CN(S(=O)(=O)c2ccc(F)cc2)C(C)N1C(=O)N1CCOCC1 (stereo not drawn) do in these assays?
PAFAH2 inh: -7; PAFAH1B2 FP inh: -1; PAFAH1B3 FP inh: 6; ATG4B inhibitor: 4; DAGLB inh: -2; pPAFAH FP inh: 5

Results for COc1ccc(OC)c(NC(=O)CN2CCC(C(=O)c3ccc(C)cc3)CC2)c1 ?
PAFAH2 inh: -7; PAFAH1B2 FP inh: 0; PAFAH1B3 FP inh: 7; ATG4B inhibitor: 0; DAGLB inh: -1; pPAFAH FP inh: 29*

Results for COc1ccccc1-c1n[nH]c(=S)n1-c1ccccc1 ?
PAFAH2 inh: 7; PAFAH1B2 FP inh: 25*; PAFAH1B3 FP inh: -1; ATG4B inhibitor: -5; DAGLB inh: 4; pPAFAH FP inh: 3

What do the screens show for `CC(=O)NNC(=O)c1sc(=S)n2c1[nH]c(=O)c1sccc12`?
PAFAH2 inh: 20; PAFAH1B2 FP inh: 6; PAFAH1B3 FP inh: 17; ATG4B inhibitor: 6; DAGLB inh: 5; pPAFAH FP inh: 33*

Results for Cc1ccc2nc(Cl)c(/C=N/Nc3ccc(C(=O)O)cc3)cc2c1 ?
PAFAH2 inh: -4; PAFAH1B2 FP inh: 4; PAFAH1B3 FP inh: 10; ATG4B inhibitor: 0; DAGLB inh: 3; pPAFAH FP inh: 30*

How did CCOc1ccc(NS(=O)(=O)c2ccc3c(c2)N(C(C)=O)CCS3)cc1 do in these assays?
PAFAH2 inh: 5; PAFAH1B2 FP inh: -1; PAFAH1B3 FP inh: 3; ATG4B inhibitor: -5; DAGLB inh: 2; pPAFAH FP inh: 32*

How did Cc1ccc(NC(=O)c2cc(N3C(=O)C4CC=CCC4C3=O)ccc2N2CCOCC2)cc1Cl (stereo not drawn) do in these assays?
PAFAH2 inh: 3; PAFAH1B2 FP inh: -3; PAFAH1B3 FP inh: 12; ATG4B inhibitor: -3; DAGLB inh: -1; pPAFAH FP inh: 26*

What do the screens show for `O=C(N/N=C/c1ccc(-c2ccccc2C(=O)O)o1)c1cccs1`?
PAFAH2 inh: 4; PAFAH1B2 FP inh: 3; PAFAH1B3 FP inh: 0; ATG4B inhibitor: 6; DAGLB inh: 3; pPAFAH FP inh: 28*

Results for O=C(CSc1nc2ccccc2n1-c1ccccc1)NCC1CCCO1 (stereo not drawn) ?
PAFAH2 inh: 4; PAFAH1B2 FP inh: -1; PAFAH1B3 FP inh: 2; ATG4B inhibitor: 3; DAGLB inh: -1; pPAFAH FP inh: 28*

How did CCCCCn1c(NC(=O)c2ccco2)c(S(=O)(=O)c2ccc(C)cc2)c2nc3ccccc3nc21 do in these assays?
PAFAH2 inh: 42*; PAFAH1B2 FP inh: 30*; PAFAH1B3 FP inh: 57*; ATG4B inhibitor: 23; DAGLB inh: -8; pPAFAH FP inh: 11

What do the screens show for `COc1ccc(OC)c(C(=O)CN2CCN(S(=O)(=O)c3ccc(Br)cc3)CC2)c1`?
PAFAH2 inh: 3; PAFAH1B2 FP inh: 29*; PAFAH1B3 FP inh: 5; ATG4B inhibitor: -1; DAGLB inh: -1; pPAFAH FP inh: 7

What do the screens show for `Fc1ccccc1C1c2[nH]c3ccccc3c2CCN1Cc1ccoc1` (stereo not drawn)?
PAFAH2 inh: -2; PAFAH1B2 FP inh: 4; PAFAH1B3 FP inh: 1; ATG4B inhibitor: -6; DAGLB inh: -5; pPAFAH FP inh: 2

Results for COc1ccc(-c2csc(N)n2)cc1 ?
PAFAH2 inh: 5; PAFAH1B2 FP inh: 11; PAFAH1B3 FP inh: 8; ATG4B inhibitor: -6; DAGLB inh: -1; pPAFAH FP inh: 0

What do the screens show for `CCN(c1ccccc1)S(=O)(=O)c1ccc(Cl)c(NC(=O)COC(=O)c2ccc(O)cc2)c1`?
PAFAH2 inh: 67*; PAFAH1B2 FP inh: -3; PAFAH1B3 FP inh: 1; ATG4B inhibitor: -24; DAGLB inh: -3; pPAFAH FP inh: 34*

What do the screens show for `COC(=O)c1sccc1NC(=O)CC1C(=O)NCCN1C(=O)Nc1ccc(OCc2ccccc2)cc1` (stereo not drawn)?
PAFAH2 inh: 1; PAFAH1B2 FP inh: 61*; PAFAH1B3 FP inh: 4; ATG4B inhibitor: -18; DAGLB inh: 2; pPAFAH FP inh: 5

Results for O=C(Nc1cc(S(=O)(=O)N2CCCCC2)ccc1O)c1ccccc1NS(=O)(=O)c1ccc(F)c(F)c1 ?
PAFAH2 inh: 48*; PAFAH1B2 FP inh: 43*; PAFAH1B3 FP inh: -10; ATG4B inhibitor: -10; DAGLB inh: 14; pPAFAH FP inh: 34*

Results for O=C(Cn1ccccc1=O)NCc1ccc(F)cc1 ?
PAFAH2 inh: -1; PAFAH1B2 FP inh: 2; PAFAH1B3 FP inh: -8; ATG4B inhibitor: -2; DAGLB inh: -2; pPAFAH FP inh: 33*

How did Cc1cc(C(F)F)nn1CC(=O)NC1C(=O)N2C(C(=O)O)=C(CSc3nnnn3C)CSC12 (stereo not drawn) do in these assays?
PAFAH2 inh: 6; PAFAH1B2 FP inh: 2; PAFAH1B3 FP inh: 0; ATG4B inhibitor: 5; DAGLB inh: 0; pPAFAH FP inh: 4

How did COc1ccc(C)cc1NC(=O)CN1CCN(S(=O)(=O)c2ccc(Cl)cc2)CC1 do in these assays?
PAFAH2 inh: 2; PAFAH1B2 FP inh: 28*; PAFAH1B3 FP inh: 9; ATG4B inhibitor: -25; DAGLB inh: -2; pPAFAH FP inh: -4

Results for CCOc1cc(C(=O)OC(C)C(=O)Nc2ncc(Cl)cc2Cl)ccc1OCC(=O)N1CCOCC1 (stereo not drawn) ?
PAFAH2 inh: 11; PAFAH1B2 FP inh: 2; PAFAH1B3 FP inh: 5; ATG4B inhibitor: -11; DAGLB inh: 0; pPAFAH FP inh: -1

How did Cc1ccc(S(=O)(=O)Nc2nc(C)c(C(=O)NNS(=O)(=O)c3ccccc3)s2)cc1 do in these assays?
PAFAH2 inh: 12; PAFAH1B2 FP inh: 29*; PAFAH1B3 FP inh: 9; ATG4B inhibitor: 1; DAGLB inh: 2; pPAFAH FP inh: 7

Results for CC(=O)c1nn(-c2cccc(Br)c2)cc1C(=O)c1ccccc1 ?
PAFAH2 inh: 2; PAFAH1B2 FP inh: -3; PAFAH1B3 FP inh: 10; ATG4B inhibitor: -11; DAGLB inh: -6; pPAFAH FP inh: 7
